Bioassay records as filed in PubChem BioAssay.
Hits are enriched below; roughly 9.4% of the tested compounds scored in any of these assays.
SMN2 splice up – increases expression of the SMN2 splice variant; 2.8% of 210,000 active; Potency, µM (highest dose often 46.1 µM), for inactives: at the highest dose activity change, positive = activation, hits mostly activators; HEK293 SMN2-luciferase splicing reporter, luminescence, 30-36 h; AID 1458; also: % of control where 0% means no effect; nearly all actives have a fitted effect of over 55% in size
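HEK293 cells carry an SMN2 minigene-luciferase reporter in which exon 7 inclusion puts luciferase in frame. Cells were seeded at 2000 cells/well, attached for 10-12 hours, then exposed to compounds for 30-36 hours at 37C before ONE-Glo luminescence.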
ELG1 genotoxic – genotoxicity induction in ELG1-luciferase HEK293T cells; HEK293T ELG1-luciferase reporter, luminescence, 16 h; Potency, µM (doses to about 46 µM), for the others: at the top dose activity change, positive = activation, most hits filed as activators; 1.3% of 330,000 active; AID 504466; also: % of control where 0% means no effect; nearly all actives have a fitted effect of over 60% in size
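Reporter readout depends on ELG1 protein level, which increases with genetic stress. After 16 hr compound exposure at 37 °C, luciferase activity was quantified using ONE-Glo.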
FLuc modulator – firefly luciferase modulation, counter-screen for miR-21 project | Potency, µM (top dose mostly 57.5 µM), without a hit: top-dose activity change, negative = inhibition, usual class: inhibitors | 6.9% of 360,000 active | purified FLuc, Km substrates, luminescence inhibition;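 also: plate controls were vehicle for no effect and reference inhibitor for full effect; nearly all actives have a fitted effect of over 55% in size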
Target sequence (P08659 whole entry, looked up): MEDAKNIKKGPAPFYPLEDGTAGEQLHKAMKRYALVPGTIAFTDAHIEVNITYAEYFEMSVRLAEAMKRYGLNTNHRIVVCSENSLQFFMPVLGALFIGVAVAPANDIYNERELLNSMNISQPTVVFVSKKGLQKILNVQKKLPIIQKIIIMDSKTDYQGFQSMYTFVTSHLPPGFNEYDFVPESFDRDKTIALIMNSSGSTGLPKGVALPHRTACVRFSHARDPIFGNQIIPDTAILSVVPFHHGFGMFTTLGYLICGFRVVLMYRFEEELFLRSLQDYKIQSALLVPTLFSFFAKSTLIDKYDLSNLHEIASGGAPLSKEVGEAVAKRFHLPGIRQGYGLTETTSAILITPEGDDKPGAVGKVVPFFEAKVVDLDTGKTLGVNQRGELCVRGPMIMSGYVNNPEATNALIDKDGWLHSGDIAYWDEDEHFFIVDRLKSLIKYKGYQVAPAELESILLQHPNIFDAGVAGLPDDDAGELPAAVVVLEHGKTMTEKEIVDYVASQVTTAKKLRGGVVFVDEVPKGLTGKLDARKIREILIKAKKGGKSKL
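Purified P. pyralis luciferase (10nM final) with 10uM D-luciferin and 10uM ATP (Km levels) in 50mM Tris acetate pH 7.5, 10mM Mg acetate, 0.01% Tween-20, 0.05% BSA; qHTS 6-point titration, ~60 µM downward; luminescence read.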
Rab9 promoter act – activates the Rab9 promoter | 2.8% of 320,000 active | Potency, µM (titrated, usually from 9.22 µM), for inactives: at the top dose activation, negative = inhibition, usual class: activators | AID 485297 | Huh7 Rab9 promoter-luciferase reporter, luminescence, 24 h; also: % of control where 0% means no effect; nearly all actives have a fitted effect of over 60% in size
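Luminescence read-out: Huh7 cells stably expressing Rab9-luciferase, treated 24 h with compound at 37 °C, then lysed with luciferase reagent for 10 min at ambient before reading.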
NPC1 prom act – activates the NPC1 promoter; Huh7 NPC1 promoter luciferase reporter, 24 h; 2.4% of 320,000 active; Potency, µM (titrated, usually from 9.22 µM), for the others: at the highest dose activation, hits mostly activators; also: % of control where 0% means no effect; nearly all actives have a fitted effect of over 60% in size
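Readout is luciferase luminescence, reflecting NPC1 promoter activation in stably transfected Huh7 cells after 24 h compound exposure at 37 °C in reduced-serum medium with 10% FBS.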
ELG1 DNA repair – ELG1-dependent DNA repair inhibition. HEK293T ELG1-luciferase reporter, luminescence, 16 h; DNA damage induced by 5-fluorouridine. 2.3% of 330,000 active. Potency, µM (highest dose often 46.1 µM), for the others: at the highest dose activity change, negative = inhibition, actives largely listed as inhibitors; also: % is scaled to controls: 0 for no effect and ±100 for the full control effect; nearly all actives have a fitted effect of over 55% in size
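DMSO vehicle served as the neutral condition. Each well held 2,000 cells given 5-fluorouridine plus compound; after 16 hr at 37 °C/5% CO2, ONE-Glo was added and luciferase measured 30 min later.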
* hit, by the source's call; ! = not active in a repeat; [ ] = remark or other dose. Calls follow the shape of the dose curve; as a rule, active = well fitted curve in the direction sought with a large enough effect; inconclusive = small, poorly fitted or top-dose-only effect, or another doubt; inactive = no such curve, though single readings can be large; an effect the other way counts as inactive or inconclusive. Potency is read from the fitted curve at half-maximal effect.

What do the screens show for `Cc1cc2ccccc2c[n+]1CC(O)C[n+]1cc2ccccc2cc1C`?
SMN2 splice up: 0%[9.22 µM]

Results for Cc1ccc(-n2nc3ccc(N)cc3n2)c(C)c1 ?
ELG1 genotoxic: inconclusive; FLuc modulator: 7.6µM*; Rab9 promoter act: 22%; NPC1 prom act: 2%; ELG1 DNA repair: inconclusive

What do the screens show for `COc1ccc(NC(=O)c2ccc(-c3ccc(OC)cc3)s2)cc1`?
SMN2 splice up: 10µM*; ELG1 genotoxic: 9%; FLuc modulator: -1%; Rab9 promoter act: 3%; NPC1 prom act: -6%; ELG1 DNA repair: 13%

How did Cc1nc(Nc2ccc(Cl)cc2)c2nnn(Cc3ccccc3)c2n1 do in these assays?
ELG1 genotoxic: 0%; FLuc modulator: 5%; Rab9 promoter act: -1%; NPC1 prom act: -3%; ELG1 DNA repair: -1%

How did O=C(COc1ccc(Cc2ccccc2)cc1)c1ccc(F)cc1 do in these assays?
SMN2 splice up: 3%; ELG1 genotoxic: 9%; FLuc modulator: 8.5µM*; Rab9 promoter act: 24%; NPC1 prom act: 27%; ELG1 DNA repair: inconclusive

How did Cc1ccc2c(c1)C(c1ccccc1)N(C(=O)c1cccc([N+](=O)[O-])c1)CC(=O)N2 (configuration not stated) do in these assays?
ELG1 genotoxic: -12%; FLuc modulator: -1%; Rab9 promoter act: -3%; NPC1 prom act: -5%; ELG1 DNA repair: 13µM*

How did O=C1C=CCC(/C=C/c2ccccc2)O1 (configuration not stated) do in these assays?
SMN2 splice up: -16%; ELG1 genotoxic: -4%; FLuc modulator: -11%; Rab9 promoter act: -31%; NPC1 prom act: -29%; ELG1 DNA repair: 18µM*

How did CN1c2ccsc2C(=O)/C(=C\Nc2cccc(C(F)(F)F)c2)S1(=O)=O do in these assays?
ELG1 genotoxic: -3%; FLuc modulator: inconclusive; Rab9 promoter act: -6%; NPC1 prom act: -2%; ELG1 DNA repair: 9%

What do the screens show for `Fc1ccc(COc2cccc3cccnc23)cc1`?
SMN2 splice up: 29%; ELG1 genotoxic: inconclusive; FLuc modulator: 17µM*; Rab9 promoter act: inconclusive; NPC1 prom act: inconclusive; ELG1 DNA repair: inconclusive

What do the screens show for `CCN(C[C@H]1N[C@@](Cc2ccccc2)(C(=O)OC)[C@H]2C(=O)N(C)C(=O)[C@@H]12)S(=O)(=O)c1ccc(OC)cc1`?
ELG1 genotoxic: -6%; ELG1 DNA repair: inconclusive

Results for CCOC(=O)CCn1c(=O)c2cccn2c2cccnc21 ?
SMN2 splice up: 25%; FLuc modulator: -4%

Results for COc1ccc(Nc2nc(-c3ccccc3)nc3ccccc23)c(OC)c1 ?
SMN2 splice up: -12%; ELG1 genotoxic: -6%; FLuc modulator: -19%; Rab9 promoter act: -5%; NPC1 prom act: -12%; ELG1 DNA repair: inconclusive

What do the screens show for `O=C(Oc1ccccc1Cl)c1cc(-c2ccc3c(c2)OCCO3)on1`?
FLuc modulator: 2.7µM*

Results for COC(=O)c1ccc(/C=C2\N=C(SC)SC2=O)cc1 ?
ELG1 genotoxic: 0%; FLuc modulator: -6%; Rab9 promoter act: 1%; NPC1 prom act: 0%; ELG1 DNA repair: inconclusive

Results for C=CCNC(=O)c1ccc(-c2nc(-c3ccccc3)cs2)cc1 ?
SMN2 splice up: 5.6µM*; ELG1 genotoxic: 14%; FLuc modulator: inconclusive; Rab9 promoter act: 0.89µM*; NPC1 prom act: inconclusive; ELG1 DNA repair: inconclusive

Results for COc1ccc2c(c1)CCc1c(C(=O)Nc3c(C)nn(Cc4ccc(C)cc4)c3C)noc1-2 ?
SMN2 splice up: 3%; FLuc modulator: -5%

What do the screens show for `CCCCN1CCc2c([nH]c3ccccc23)C1=O`?
SMN2 splice up: inconclusive; ELG1 genotoxic: inconclusive; FLuc modulator: -3%[2.3 µM]; Rab9 promoter act: 2.5µM*; NPC1 prom act: inconclusive; ELG1 DNA repair: inconclusive

How did COC(=O)C1CCN(C(=O)CSc2nc3ccc(OC)cc3[nH]2)CC1 do in these assays?
SMN2 splice up: 11%; ELG1 genotoxic: 5%; FLuc modulator: 0%; Rab9 promoter act: -2%; NPC1 prom act: 15%; ELG1 DNA repair: 0%

How did COc1cccc(C2=CC(c3ccccc3F)n3c(nc4ccccc43)N2)c1 (configuration not stated) do in these assays?
FLuc modulator: 12µM*

Results for O=C(c1cc(COc2c(F)cccc2F)on1)N1CCC(c2ccncc2)CC1 ?
ELG1 genotoxic: -7%; FLuc modulator: -3%; Rab9 promoter act: -31%; NPC1 prom act: -32%; ELG1 DNA repair: inconclusive

What do the screens show for `COc1ccc(NC(=O)CSc2ccc(C)cc2)cc1`?
SMN2 splice up: 8%; ELG1 genotoxic: inconclusive; FLuc modulator: 21µM*; Rab9 promoter act: 27%; NPC1 prom act: inconclusive; ELG1 DNA repair: inconclusive

What do the screens show for `O=C(CSc1nnc(NC2CC2)s1)NN1C(=O)NC2(CCCCC2)C1=O`?
ELG1 genotoxic: 2%; FLuc modulator: -1%; Rab9 promoter act: -2%; NPC1 prom act: -3%; ELG1 DNA repair: 20%

Results for O=C(CSc1nnnn1-c1ccccc1)N1CCCc2ccccc21 ?
SMN2 splice up: -12%; ELG1 genotoxic: 0%; FLuc modulator: -7%; Rab9 promoter act: 7%; NPC1 prom act: 2%; ELG1 DNA repair: -11%

Results for CN(Cc1ccccc1)C(=O)c1c[nH]c2ccc(S(=O)(=O)Nc3ccccc3F)cc2c1=O ?
SMN2 splice up: 5%; FLuc modulator: inconclusive

How did COc1ccc(CNC(=O)[C@H](C)NC(=O)C2CCN(S(=O)(=O)c3ccccc3)CC2)cc1 do in these assays?
ELG1 genotoxic: -1%; FLuc modulator: 2%; Rab9 promoter act: -1%; NPC1 prom act: -6%; ELG1 DNA repair: 8%

How did C[C@@H]1CC[C@H]2[C@H](C)[C@H]3CC[C@H]4C5[C@@H](O)CC6=CC(=O)CC[C@]6(C)[C@H]5C[C@H]4C3C(=O)N2C1 (some centres not stated) do in these assays?
SMN2 splice up: 1%

How did Cc1ccc(C(=O)NCCn2cc(SCC(=O)Nc3cc(C)on3)c3ccccc32)cc1 do in these assays?
SMN2 splice up: -66%; ELG1 genotoxic: inconclusive; FLuc modulator: 5.4µM*; Rab9 promoter act: inconclusive; NPC1 prom act: 0%; ELG1 DNA repair: inconclusive

Results for N#CCCN/N=C(/Cc1nc2ccccc2[nH]1)c1ccc(Cl)cc1 ?
SMN2 splice up: 14µM*; ELG1 genotoxic: inconclusive; FLuc modulator: 27µM*; Rab9 promoter act: inconclusive; NPC1 prom act: 24%; ELG1 DNA repair: inconclusive

Results for Cn1c(=O)c2c(nc(Oc3ccccc3)n2C)n(C)c1=O ?
SMN2 splice up: -16%; ELG1 genotoxic: -9%; FLuc modulator: 5%; Rab9 promoter act: -2%; NPC1 prom act: -1%; ELG1 DNA repair: 16µM*!
